Screens from PubChem.
Gal4-VP16 FLuc = counter-screen for ROR gamma inhibitors: Gal4-VP16 reporter | Drosophila S2 Gal4-VP16 UAS-luciferase, luminescence, 20 h | hit rate 3.5% among 310,000 | Potency, µM (doses to about 53.6 µM), most hits filed as inhibitors;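 note: Gal4-VP16 expression switched on by copper sulfate through the metallothionein promoter; nearly all actives have a fitted effect of over 50% in size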
Coupling enz = counter-screen for Giardia aldolase inhibitors: coupling enzyme system; coupling enzyme system counterscreen, AmpLite Red fluorescence; activity change, negative = inhibition, % at 58.2 µM, hits read low; hit rate 0.67% among 290,000; AID 2472; in the data active = activity change below about -30%
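Counterscreen of the coupled detection system alone, without aldolase: glyceraldehyde-3-phosphate coupling enzymes plus AmpLite Red readout. Compounds at 57.5 uM final, 10 min RT preincubation, 20 min RT reaction, fluorescence 525/598 nm.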
TSHR antagonist = antagonists of human thyroid stimulating hormone receptor; activity change, negative = inhibition, % at 11.5 µM; hit rate 0.2% among 330,000; TSHR-expressing cells, TSH-stimulated cAMP HTRF, 2 h; stronger effect = lower value; P16473;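 active = activity change below a set negative limit, meaning inhibition stronger than a set level, cut at about -70% in these data; inconclusive = activity change between two set negative limits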
Target sequence (P16473 whole entry, looked up): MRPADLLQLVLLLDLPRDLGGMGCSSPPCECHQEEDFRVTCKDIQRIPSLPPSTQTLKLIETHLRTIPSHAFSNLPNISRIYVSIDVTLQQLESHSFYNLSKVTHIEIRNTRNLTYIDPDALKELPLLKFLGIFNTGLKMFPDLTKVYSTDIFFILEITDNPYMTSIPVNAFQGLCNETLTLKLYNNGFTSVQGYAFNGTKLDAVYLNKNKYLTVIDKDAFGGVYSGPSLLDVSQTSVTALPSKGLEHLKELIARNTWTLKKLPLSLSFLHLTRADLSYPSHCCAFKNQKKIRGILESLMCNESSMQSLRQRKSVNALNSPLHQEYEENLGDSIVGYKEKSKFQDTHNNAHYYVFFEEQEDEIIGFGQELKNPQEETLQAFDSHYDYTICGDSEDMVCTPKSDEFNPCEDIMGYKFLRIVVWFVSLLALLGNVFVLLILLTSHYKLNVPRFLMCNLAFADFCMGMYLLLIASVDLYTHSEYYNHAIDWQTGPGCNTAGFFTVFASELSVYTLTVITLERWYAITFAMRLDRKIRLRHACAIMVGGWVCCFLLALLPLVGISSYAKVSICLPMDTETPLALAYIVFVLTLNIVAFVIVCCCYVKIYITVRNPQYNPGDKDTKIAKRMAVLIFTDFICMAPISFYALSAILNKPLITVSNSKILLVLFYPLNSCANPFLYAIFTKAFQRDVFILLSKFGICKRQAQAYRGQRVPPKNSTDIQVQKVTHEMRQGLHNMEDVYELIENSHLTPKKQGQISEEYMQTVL
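Freshly harvested TSHR cells receive pin-tooled compound, then EC80 TSH at 4nM final. After 2 hours at 37 deg C, antibody in lysis buffer and cAMP-d2 are added; 30 minutes at ambient temperature precede the HTRF read.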
ELG1 repair inh = blocks ELG1-dependent DNA repair in HEK293T cells; HEK293T ELG1-luciferase reporter, luminescence, 16 h; DNA damage induced by 5-fluorouridine; Potency, µM (highest dose often 46.1 µM), usual class: inhibitors; hit rate 2.3% among 330,000; AID 504467; note: nearly all actives have a fitted effect of over 55% in size
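5-Fluorouridine DNA damage + compound/DMSO, 2,000 cells/well, 16 h, 37 °C/5% CO2. ONE-Glo, 30 min RT, luminescence. Readout = decrease in reporter signal.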
RORg inh = blocks mouse ROR gamma transcriptional activity; P51450; Drosophila S2 Gal4-RORgamma UAS-luciferase reporter, 20 h; Potency, µM (highest dose often 53.6 µM), hits mostly inhibitors; hit rate 5.4% among 310,000; note: nearly all actives have a fitted effect of over 60% in size
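Using a luciferase readout, inhibitors were identified by reduced reporter activity in Drosophila cells coexpressing a copper-inducible Gal4–ROR gamma fusion and UAS-driven Photinus luciferase, incubated 20 hr after 700 uM copper sulfate.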
A number is an active result; i = inactive; ? = inconclusive; nt = no result given; ! = not active in a repeat; [ ] = another dose, or the depositor's remark. A selection: hits, their analogues and other compounds. The true share with any hit is near 8%. Unless noted, calls come from the whole dose curve; as a rule, active = well fitted curve in the direction sought with a large enough effect; inconclusive = small, poorly fitted or top-dose-only effect, or another doubt; inactive = no such curve, though single readings can be large; an effect the other way counts as inactive or inconclusive.

SMILES | Gal4-VP16 FLuc | Coupling enz | TSHR antagonist | ELG1 repair inh | RORg inh
CCOc1cc(-c2cc(-c3ccc(C)o3)nc(N)c2C#N)ccc1O | i | i | i | 16.4µM | i
COc1ccc2[nH]c(S(=O)Cc3ncc(C)c(OC)c3C)nc2n1 (stereo unspecified) | i | nt | nt | nt | i
COc1ccc(OCC(=O)N/N=C2/C=C(C)CC2)cc1 | i | i | i | i | i
CN(C1CCCCC1)S(=O)(=O)c1ccc(NC(=S)NC(=O)c2cccs2)cc1 | ? | i | i | i | 5.62µM
Cc1ccc([N+](=O)[O-])cc1S(=O)(=O)Nc1ccc(C(=O)N2CCN(C(=O)c3ccco3)CC2)cc1 | nt | nt | i | i | nt
O=C(Nc1nc2c(Cl)ccc(Cl)c2s1)C1CC1 | i | i | i | ? | i
CC(C)CNc1nc(=S)nc(N(C)C)[nH]1 | 4.5µM | i | i | i | 1.8µM
COc1cc(/C=C2/C(=O)ON=C2C)cc(Cl)c1O | ? | i | i | i | 13µM
CC(C)CCNC(=O)c1ccc(Cn2c(=S)[nH]c3ccccc3c2=O)cc1 | ? | i | i | i | ?
O=C(/C=C/c1cccc([N+](=O)[O-])c1)Nc1cccc(NC(=O)c2ccco2)c1 | i | i | i | 21µM | ?
S=C1NC[C@H](Cc2ccccc2)N1CCCCC1CCCCC1 | 5.01µM | i | i | i | 0.708µM
CCOC(=O)c1oc2ccccc2c1CN1CC(C)OC(C)C1 (stereo unspecified) | i | i | i | i | i
COC(=O)C(Cc1ccccc1)NC(=O)C(N)CC(=O)O (stereo unspecified) | i | i | nt | nt | i
O=C(NC(=S)N1CCN(c2ccc(Cl)cc2[N+](=O)[O-])CC1)c1cccs1 | nt | i | i | i | 0.282µM
CC(C)Cc1ccc(C(C)C(=O)Nc2ccccc2O)cc1 (stereo unspecified) | ? | i | i | 5.8µM | i
O=C(CSc1nc2ccccc2[nH]1)N1CCN(c2ccccc2)CC1 | i | i | i | i | i
CCN(CC)S(=O)(=O)c1ccc(C(=O)NCCOC(=O)c2ccc(F)cc2F)cc1 | i | i | i | i | i
Nc1c(C(=O)Nc2ccc3c(c2)OCCO3)nnn1Cc1cccc(F)c1 | nt | nt | i | ? | nt
Cc1cc(/C=C\c2ccccc2)nc2ccccc12 | i | i | i | ? | 11µM
CC(C)CC(=O)/C=C/n1c(=S)oc2ccccc21 | 11µM | i | i | ? | i
CC1=Nn2c(nnc2-c2ccccc2Cl)SC1 | i | i | i | i | i
C=C(C)C1CC=C(C)/C(=N/NC(=S)Nc2ccccc2)C1 (stereo unspecified) | 1.12µM | i | i | i | 1.12µM
Cc1cc(C)cc(NC(=O)C(OC(=O)c2ccc([N+](=O)[O-])o2)c2ccccc2)c1 (stereo unspecified) | i | i | i | i | ?
COc1cccc(OC)c1C(=O)NC(=S)NCc1ccccc1 | ? | i | i | i | 10µM
O=C(NNC1=NCCN1Cc1ccccc1)c1cccc(C(F)(F)F)c1 | 11.2µM | i | i | i | 3.16µM
SMILES | Gal4-VP16 FLuc | Coupling enz | TSHR antagonist | ELG1 repair inh | RORg inh
COC(=O)c1c(C)[nH]c(C=O)c1-c1ccccc1 | i | i | i | ? | i
Cc1cccn2cc(COc3ccc(-c4ccccc4)cc3)nc12 | ? | i | i | ? | 12.6µM
CSCC[C@H](NC(=O)C1CCN(S(=O)(=O)c2ccccc2)CC1)C(=O)NC1CC1 | i | nt | i | i | i
Cc1nc(N)sc1-c1csc(Nc2ncccn2)n1 | ? | i | i | ? | 6.31µM
COc1cccc(Cn2c(=O)c(-c3cccc(F)c3)nc3cncnc32)c1 | i | i | nt | nt | i
COC(=O)c1sc(NC(=O)c2ccc([N+](=O)[O-])o2)c(C#N)c1C | i | i | i | 4.6µM | ?
Cc1nc2c(cnn2-c2ccccc2Cl)c(=O)n1-c1ccc(N2CCC(C)CC2)cc1 | i | i | i | 16.4µM | i
COc1cc(C(=O)NNC(=O)CN2C(=O)NC(C)(c3ccc(C)cc3)C2=O)cc(OC)c1OC (stereo unspecified) | nt | nt | i | i | nt
CN1CCN(C(=S)Nc2ccc(Oc3ccccc3)cc2)CC1 | i | i | i | i | 11.2µM
C=CCSc1n[nH]c(-c2ccc(OCCCC)cc2)n1 | 8.9µM | i | i | ? | 8.9µM
S=c1[nH]nc(-c2ccncc2)n1/N=C/C=C/c1ccccc1 | i | i | i | ? | 2.82µM
CCOC(=O)C1=C(C)NC2=C(C(=O)c3ccccc32)C1c1ccc([N+](=O)[O-])o1 (stereo unspecified) | i | i | i | ? | i
CCCOc1ccc(CSCCNC(=S)Nc2ccccc2)cc1 | ? | i | i | ? | 2.8µM
C=CCNC(=S)N(Cc1ccccc1)Cc1ccccc1 | i | i | i | i | ?
Cn1c(=S)oc2ccccc21 | i | i | i | i | i
C/C(=N/NC(=O)c1cc(C(C)C)[nH]n1)c1cccs1 | i | i | i | ? | ?
CC(=O)c1cccc(NC(=O)C2CCCN(S(=O)(=O)c3ccc(F)cc3)C2)c1 (stereo unspecified) | i | i | i | ? | i
O=C(NCCOc1ccccc1)c1ccc2c(c1)OCO2 | ? | i | i | ? | 5µM
COC(=O)c1ccc(NC(=S)NC2CCCCC2)cc1 | ? | i | i | ? | 7.1µM
COc1ccc(CN(C)Cc2c(O)ccc3cc(Br)ccc23)cc1OC | ? | i | i | i | i
O=C(Nc1ccc(Cc2ccncc2)cc1)C1CCC(N2C(=O)C3C4C=CC(C5CC45)C3C2=O)CC1 (stereo unspecified) | i | i | i | 8.2µM | ?
COc1ccccc1Cn1nnc2c(=O)[nH]c(C3CCN(C(=O)c4ccc(C)cc4)CC3)nc21 | i | i | i | 23µM | i
COC(=O)[C@@]12CCCN1[C@H](c1ccc(-c3ccc(OC)cc3)cc1)[C@@H]1C(=O)N(C)C(=O)[C@@H]12 | nt | nt | ? | i | nt
O=C(CCNC(=O)c1ccc(Br)cc1)Nc1ccc(S(=O)(=O)N2CCOCC2)cc1 | nt | nt | nt | i | nt
CCOC(=O)C1=C(N)Oc2cc(O)ccc2C1c1ccc(Br)cc1 (stereo unspecified) | i | i | i | i | i
COc1ccc(OC)c(/C=N/NC(=O)c2ccc(N(C)S(=O)(=O)c3ccccc3)cc2)c1 | i | i | i | i | i
